From PubChem BioAssay AID1851 (National Center for Advancing Translational Sciences (NCATS), 2009)
The campaign covered roughly 16,000 compounds. About 5,700 (36%) were called active. Another 24% or so got no clear call; they are omitted. Calls come from the whole dose curve; as a rule, active = well fitted curve in the direction sought with a large enough effect; inconclusive = small, poorly fitted or top-dose-only effect, or effect the other way; inactive = no such curve, though single readings can be large or run the other way. This is one part of the list.
% is set by controls: 0 for no effect and ±100 for the full control effect.

Each compound was assayed against Cytochrome P450 1A2 (Homo sapiens) (UniProt P05177) (assay: Cytochrome panel assay with activity outcomes). Settings: recombinant CYP, pro-luciferin dealkylation, luminescence, p450-cyp1a2; series mostly up to 57.1 µM.
Sequence of Cytochrome P450 1A2 (Homo sapiens) (P05177 whole entry, looked up): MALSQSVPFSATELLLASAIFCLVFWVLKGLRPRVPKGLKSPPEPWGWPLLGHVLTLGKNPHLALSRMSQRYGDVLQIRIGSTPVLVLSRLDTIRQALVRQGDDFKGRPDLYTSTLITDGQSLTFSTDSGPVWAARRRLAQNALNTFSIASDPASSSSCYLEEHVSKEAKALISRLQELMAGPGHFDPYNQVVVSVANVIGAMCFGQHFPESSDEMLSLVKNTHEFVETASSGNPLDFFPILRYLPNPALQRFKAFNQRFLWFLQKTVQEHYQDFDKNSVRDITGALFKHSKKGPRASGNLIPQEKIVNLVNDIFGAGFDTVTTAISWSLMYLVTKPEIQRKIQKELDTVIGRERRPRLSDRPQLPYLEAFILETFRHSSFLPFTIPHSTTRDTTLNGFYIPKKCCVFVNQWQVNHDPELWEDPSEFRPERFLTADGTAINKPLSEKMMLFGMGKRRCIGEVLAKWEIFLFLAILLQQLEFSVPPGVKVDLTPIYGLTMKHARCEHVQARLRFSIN
With `Cc1c(Cl)cccc1NC(=O)c1ccc(-n2ccnc2)nc1` the AC50 was 0.794 µM (active). For `O/N=C/c1cc(Cl)ccc1OCc1cccc2ccccc12`, the AC50 was 0.112 µM (active). With `CCNC(=S)N1CCC(NC(=O)C2CCCCC2)CC1` the AC50 was “inactive”. With `NCCNCC1CCNCC1` the activity, negative = inhibition was -3.59% [at 2.29 µM] (inactive). With `O=c1c(-c2cccs2)nc2cnc(N3CCNCC3)nc2n1C1CC1` the AC50 was 2 µM (active). `NC(=O)C[C@H](N)C(N)=O` was tested, and the activity, negative = inhibition was -6.74% [at 11.4 µM] (inactive). In the case of `Cn1cccc1C(=O)N1CCC[C@@]2(CCN(C(c3ccccc3)c3ccccc3)C2)C1`, the AC50 is reported as 20 µM (active). For `CCCOc1ccc(/C=C/C(=O)Nc2ccc([N+](=O)[O-])cc2C)cc1`, the AC50 was “inactive”. For `CCCCCCCCCCn1c2c(c(=N)c3c1CCC3)CCC2`, the AC50 was 14.1 µM (active). In the case of `COc1ccc(-c2nc3cnc(Oc4cccc(Cl)c4)nc3n(C[C@H]3CCCO3)c2=O)cc1`, the AC50 is reported as 5.01 µM (active). For `O=C(Oc1ccc(C(=S)N2CCOCC2)cc1Br)c1cc(Cl)ccc1Cl`, the AC50 was “inactive”. In the case of `COc1ccc(CNCCC(c2ccc(OC(C)C)cc2)C(C)C)cc1OC` (stereo not drawn), the AC50 is reported as “inactive”. `COc1ccc(Oc2c(C=O)c3ccccc3n2C)cc1` was tested, and the AC50 was 14.1 µM (active). `COc1cc2nc(N3CCN(C(=O)c4ccco4)CC3)nc(N)c2cc1OC` was tested, and the AC50 was “inactive”. In the case of `Cc1ccc2nc(Nc3nc(-c4ccccc4)cc(=O)[nH]3)nc(C)c2c1`, the AC50 is reported as 4.47 µM (active). In the case of `Oc1ccc(-c2nc(-c3ccc(F)cc3)c(-c3ccncc3)[nH]2)cc1`, the AC50 is reported as 15.8 µM (active). With `CCn1c(SCc2nc3ccccc3[nH]2)nnc1-c1ccc(OC)cc1` the AC50 was 25.1 µM (active). In the case of `CCn1c(SCc2cccc(C)c2)nnc1-c1ccc(C)cc1`, the AC50 is reported as 17.8 µM (active). For `CCCCCC(=O)Nc1cc2[nH]c(=O)cc(COC)c2cc1C`, the AC50 was “inactive”. `O=C(O)[C@H]1CC=CC[C@@H]1C(=O)Nc1cccc(O)c1` was tested, and the activity, negative = inhibition was -18.8% [at 11.4 µM] (inactive). For `O=C(Nc1ccc(F)cc1)c1cc(S(=O)(=O)N2CCCCC2)cs1`, the AC50 was 17.8 µM (active). For `C=Cc1c(C)c2cc3[nH]c(cc4nc(cc5nc(cc1[nH]2)C(C)=C5CCC(=O)O)C(CCC(=O)O)=C4C)c(C)c3C=C`, the AC50 was 6.31 µM (active). For `COc1ccc(NC(=O)N2CC[C@@]3(CCCN(C(=O)c4csnn4)C3)C2)cc1`, the AC50 was “inactive”. In the case of `Cn1cccc1C(=O)N1CCC2(CC1)CN(c1ccccn1)C2`, the AC50 is reported as “inactive”. In the case of `NC(=O)C[C@H](NC(=O)Cc1ccc(O)cc1O)C(=O)O`, the AC50 is reported as “inactive”. For `COc1ccccc1CN1CC2(CCN(C(=O)c3ccncc3)CC2)C1`, the AC50 was “inactive”. In the case of `CCOC(=O)CN1C(=O)Nc2ccc(Br)cc2C1c1ccccc1` (stereo not drawn), the AC50 is reported as 3.16 µM (active). In the case of `CCOc1ccccc1-n1nnnc1SCC(=O)Nc1cc(C)on1`, the activity, negative = inhibition is reported as -7% [at 11.4 µM] (inactive).
